Rows were chosen to be rich in hits. Some 8.7% of all compounds tested hit in one or more screens of this group.
VACV Venus inh: inhibitors of vaccinia virus (Venus reporter). Vaccinia virus Venus reporter expression, fluorescence. Potency, µM (highest dose often 36.5 µM), without a hit: at the top dose activity change, negative = inhibition, actives largely listed as inhibitors. 330,000 compounds, 0.46% hits; calls by dose curve; tested in A549 cells; note: nearly all actives have a fitted effect of over 30% in size
Pf growth 96h: P. falciparum growth inhibition at 96 hour, primary screen for plastid delayed-death inhibitors; P. falciparum luciferase reporter growth, 96 h; AID 504834; 320,000 compounds, 6.9% hits; Potency, µM (titrated, usually from 28.7 µM), for inactives: at the highest dose activity change, negative = inhibition, usual class: inhibitors
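Two-generation exposure (96 h) targets delayed-death phenotype. Reporter parasites carrying integrated firefly luciferase, in red cells at 2% hematocrit and 0.05% parasitemia final, kept at 37 C, 5% CO2; luminescence loss indicates inhibition.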
Pf growth 48h: inhibits P. falciparum growth in the first generation, 48 h | Potency, µM (series often up to 28.7 µM), for the others: at the highest dose activity change, negative = inhibition, most hits filed as inhibitors | 310,000 compounds, 5.9% hits | P. falciparum luciferase growth in erythrocytes, 48 h
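Cell-based growth assay: transgenic P. falciparum expressing firefly luciferase, cultured in red cells within RPMI 1640 containing 0.5% w/v Albumax, 24 mM bicarbonate and gentamycin. A drop in luciferase activity indicates inhibition.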
AMA1 RON2 block: disrupts binding of P. falciparum AMA1 to RON2. 360,000 compounds, 0.2% hits. Potency, µM (highest dose often 58.2 µM), inactives show top-dose activity change, negative = inhibition, hits mostly inhibitors. AlphaScreen AMA1-biotinylated RON2 peptide binding;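 note: 0% = vehicle wells and -100% = peptide control; nearly all actives have a fitted effect of over 45% in size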
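AMA1 (3D7) with his tag at 25 nM final met compounds first, then biotinylated RON2 peptide at 25 nM; detection used donor plus acceptor beads, 10 µg/mL apiece, read by AlphaScreen after 30 min at room temperature.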
VACV mCherry inh: vaccinia inhibition (mCherry reporter). Vaccinia virus mCherry reporter infection, fluorescence. Potency, µM (series often up to 36.5 µM), for inactives: top-dose activity change, negative = inhibition, usual class: inhibitors. 310,000 compounds, 0.63% hits. AID 720579; calls by dose curve; tested in A549 cells; note: nearly all actives have a fitted effect of over 35% in size
An asterisk follows results filed as active; [ ] = remark or other dose. Unless noted, calls come from the whole dose curve; as a rule, active = well fitted curve in the direction sought with a large enough effect; inconclusive = small, poorly fitted or top-dose-only effect, or another doubt; inactive = no such curve, though single readings can be large; an effect the other way counts as inactive or inconclusive. Unless noted, % is set by controls: 0 for no effect and ±100 for the full control effect; potency is the fitted concentration of half-maximal effect.

Screening CCCCN(CCCC)/C(N)=N/c1nc(C)cc(C)n1 returned VACV Venus inh -7%, Pf growth 96h inconclusive, Pf growth 48h -19%, AMA1 RON2 block -10% and VACV mCherry inh -16%.
CCCc1cc(NCC2CCCO2)n2c(nc3ccccc32)c1C#N (centres undefined) was read as Pf growth 48h 5.2µM* and AMA1 RON2 block 5%.
`Cc1cccc(-c2cnn(-c3cccc([N+](=O)[O-])c3)c2N)c1` gave VACV Venus inh -4%, Pf growth 96h 96%, Pf growth 48h 40%, AMA1 RON2 block -24% and VACV mCherry inh -31%.
COc1ccccc1NC(=O)C1CCN(c2ncnc3c2nc2n3CCCCC2)CC1 was read as VACV Venus inh -8%, Pf growth 96h 10µM*, Pf growth 48h inconclusive, AMA1 RON2 block -6% and VACV mCherry inh -10%.
Screening CCN(C(=O)NCc1noc2ccccc12)c1cc(C)ccc1C returned VACV Venus inh -7% and VACV mCherry inh 5%.
`CCOC(=O)N/N=C/c1cc(C)n(-c2cccc3ccccc23)c1C` gave VACV Venus inh -19%, Pf growth 96h 9.3µM*, Pf growth 48h 12µM*, AMA1 RON2 block -4% and VACV mCherry inh -19%.
For CN(C)c1cc[n+](CC[n+]2ccc(N(C)C)cc2)cc1 the results were VACV Venus inh -3%, Pf growth 96h inconclusive, Pf growth 48h inconclusive, AMA1 RON2 block 6% and VACV mCherry inh inactive.
For CCOc1ccc(/C=N/Nc2nc(N3CCCC3)nc(N3CCCC3)n2)cc1OC the results were VACV Venus inh -9%, Pf growth 96h inconclusive, Pf growth 48h 10µM*, AMA1 RON2 block 8% and VACV mCherry inh -11%.
`O=C(CCN1Cc2ccccc2OC(c2ccccc2F)C1)N1CCC(N2CCCC(O)C2)CC1` (centres undefined) gave VACV Venus inh -11% and VACV mCherry inh -9%.
For O=C(Nc1ccc(Cl)cc1C(=O)NCc1cccnc1)c1ccc(Cl)cc1Cl the results were VACV Venus inh inconclusive, Pf growth 96h 3.3µM*, Pf growth 48h 8.3µM*, AMA1 RON2 block 13% and VACV mCherry inh 0%.
For COc1ccc(C(=O)COC(=O)CCc2ccccc2)cc1 the results were VACV Venus inh -12%, Pf growth 96h 14%, Pf growth 48h -12%, AMA1 RON2 block 1% and VACV mCherry inh inactive.
CCc1nc(Sc2nnnn2-c2ccccc2)c2c3c(sc2n1)CCCC3 was read as VACV Venus inh -2%, Pf growth 96h inconclusive, Pf growth 48h 12µM*, AMA1 RON2 block 15% and VACV mCherry inh 1%.
Screening CSCCC1Nc2ccc(S(=O)(=O)N3CCOCC3)cc2NC1=O (centres undefined) returned VACV Venus inh 4%, Pf growth 96h 10µM*, Pf growth 48h -24%, AMA1 RON2 block 6% and VACV mCherry inh -1%.
Screening O=C(NCc1cc(Br)cc(Br)c1OC(=O)c1ccccc1[N+](=O)[O-])c1ccccc1 returned VACV Venus inh -17%, Pf growth 96h 5.2µM*, Pf growth 48h 5%, AMA1 RON2 block -12% and VACV mCherry inh -27%.
Screening O=C(CNS(=O)(=O)c1ccc(Br)cc1)N1CCN(c2ccc(F)cc2)CC1 returned VACV Venus inh -27%, Pf growth 96h 13µM*, Pf growth 48h inconclusive and AMA1 RON2 block -9%.
Screening COC(=O)c1cccc(C23CC4(C2)[C@H](CN(Cc2cccnc2)[C@@H]4c2ccccc2)C3c2ccc(Cl)nc2)c1 (some centres undefined) returned VACV Venus inh -20%, Pf growth 96h 12µM*, Pf growth 48h 13µM*, AMA1 RON2 block -12% and VACV mCherry inh inconclusive.
`COc1cc(Cl)c(C)cc1N1C(=O)CN(Cc2ccccc2)C1=S` gave Pf growth 96h 25%, Pf growth 48h inconclusive and AMA1 RON2 block -2%.
CN1CCN(C(=O)C2CCCN(c3ncnc4c3nc3n4CCCCC3)C2)CC1 (centres undefined) was read as VACV Venus inh 0%, Pf growth 96h 1%, Pf growth 48h inconclusive, AMA1 RON2 block -9% and VACV mCherry inh -5%.
Screening COc1ccc(N(CC(=O)NCc2ccco2)C(=O)CNS(=O)(=O)c2ccc(Cl)cc2)cc1 returned VACV Venus inh -15%, Pf growth 96h 2.1µM*, Pf growth 48h -11%, AMA1 RON2 block -8% and VACV mCherry inh -24%.
For COC(=O)CC1Oc2ccc(C)cc2NC1=O (centres undefined) the results were VACV Venus inh -6%, Pf growth 96h 9.3µM*, AMA1 RON2 block 12% and VACV mCherry inh -6%.
`O=c1[nH]n(CC2COC3(CCCCC3)O2)c(=O)c2ccccc12` (centres undefined) gave VACV Venus inh 0%, Pf growth 96h 8.3µM*, Pf growth 48h 58%, AMA1 RON2 block 3% and VACV mCherry inh -12%.
CC(C)(C)c1ccc(C(=O)NCC(c2cccnc2)N2CCc3ccccc3C2)cc1 (centres undefined) was read as VACV Venus inh -29% and VACV mCherry inh -30%.
`CSc1ccc(C(=S)N2CCN(C(c3ccccc3)c3ccccc3)CC2)cc1` gave Pf growth 96h 5.2µM* and AMA1 RON2 block inconclusive.
`COc1cc(-c2ccc3c(=O)c4ccccc4n(C)c3c2)cc(OC)c1OC` gave VACV Venus inh inconclusive, Pf growth 96h 4.7µM*, Pf growth 48h inconclusive, AMA1 RON2 block 48% and VACV mCherry inh -19%.
For CCOc1ccc(NC(=O)Cn2cc(S(=O)(=O)NC)c(S(=O)(=O)NC)c2)cc1 the results were VACV Venus inh -9% and VACV mCherry inh -12%.
CC(C)C[C@H](CN)CC(=O)O was read as VACV Venus inh -12% and VACV mCherry inh -26%.
`COc1ccc(OC)c(-n2c(SCC(C)=O)nnc2-c2cccc(S(=O)(=O)N(C)C)c2)c1` gave VACV Venus inh -7%, Pf growth 96h 12µM*, AMA1 RON2 block -12% and VACV mCherry inh -15%.
For Cc1ccc2occ(/C=N/NC(=O)c3ccccc3Br)c(=O)c2c1 the results were Pf growth 96h 4.7µM*, Pf growth 48h 23% and AMA1 RON2 block 86%.
`Cc1nc(-c2ccc(Cl)cc2)sc1CCNC(=O)C(=O)Nc1ccc2c(c1)OCCO2` gave VACV Venus inh -17% and VACV mCherry inh -25%.
`CC(C)(C)NC(=O)c1ccc2nc(CCc3ccccc3)oc2c1` gave VACV Venus inh -11% and VACV mCherry inh -6%.
CCn1cc2nc(SCC(=O)Nc3ccc(C)cc3C)n(Cc3ccc(C)cc3)c(=O)c2n1 was read as VACV Venus inh -25%[7.34 µM] and VACV mCherry inh -23%[7.34 µM].
For Cc1csc(NC(=O)C2CCN(S(=O)(=O)c3cccs3)CC2)n1 the results were VACV Venus inh -1%, Pf growth 96h 55%, Pf growth 48h -2%, AMA1 RON2 block -13% and VACV mCherry inh -4%.

Screening results as filed in PubChem BioAssay.
